Six1-Eya2 inh: qHTS Assay for Inhibitors of the Six1/Eya2 Interaction. AlphaScreen GST-Six1/His-Eya2 binding, biochemical; stronger effect = lower value. activity change, % (no concentration beside the values). Homeobox protein SIX1 (Homo sapiens) + Protein phosphatase EYA2 (Homo sapiens), …. 360,000 compounds, 0.56% hits. AID 651725, 2012; in the data active = activity change below about -65%; inconclusive = mostly about -30% to -63%
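Six1/Eya2 binding was read as AlphaScreen signal after compounds were pinned into GST-Six1 plus His-tagged Eya2 (5X stock 250/500 nM) in pH 8.0 Tris/NaCl/TCEP buffer, beads added, then incubated 1 h, 37 C, dark.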
CtBP-E1A inh: qHTS Assay for Inhibitors of the CtBP/E1A Interaction; AID 651724, 2012; AlphaScreen GST-E1A/His-CtBP binding, 1536-well; stronger effect = lower value; 340,000 compounds, 0.49% hits; CtBP / adenovirus E1A interaction (AlphaScreen); activity change, % (test concentration not listed); in the data active = activity change below about -65%; inconclusive = mostly about -30% to -63%
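Protein mix (5X: 125 nM each GST-E1A, His-CtBP) was incubated with pinned compound 2 h at 37 deg C in dark, in 50 mM Tris pH 8.0 buffer with 300 mM NaCl. Glutathione donor and nickel acceptor beads followed; AlphaScreen signal read after 1 h.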
USP2a inh: qHTS Assay for Inhibitors of Ubiquitin-specific Protease USP2a Using CHOP2 as the Reporter; Ubiquitin carboxyl-terminal hydrolase 2 (Homo sapiens), O75604; USP2 core, Ub-CHOP2 coupled fluorogenic reporter, 485/531; Potency, µM (doses to about 38.3 µM), for inactives: at the top dose activity change, negative = inhibition, actives largely listed as inhibitors; 330,000 compounds, 0.01% hits; AID 463254, 2010;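 note: potency is the fitted concentration of half-maximal effect; plate controls were DMSO wells for no effect and full inhibition by NEM control for full effect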
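Cell-free coupled assay: 10nM USP2 core preincubated 30min RT with compound in Tris-HCl pH 8.0/CaCl2/CHAPS buffer, then 25nM Ub-CHOP2 and 25nM reporter substrate; fluorescence (Ex 485/Em 531) read after 60min RT, normalized to NEM inhibition, concentration-response curves fitted.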
uPA surface inh: qHTS for Inhibitors of Cell Surface uPA Generation | cell surface uPA generation assay, qHTS | AID 540303, 2011 | 330,000 compounds, 0.31% hits | Potency, µM (series often up to 38.3 µM), for the others: top-dose activity change, negative = inhibition, most hits filed as inhibitors; active = well fitted inhibition curve with a large enough effect; inconclusive = small, poorly fitted or top-dose-only effect; inactive = no such curve, though single readings can be large or run the other way; tested in mouse RAW 264.7 cells; note: potency is the fitted concentration of half-maximal effect; nearly all actives have a fitted effect of over 55% in size
L3MBTL1 block: qHTS Assay for the Inhibitors of L3MBTL1; Potency, µM (top dose mostly 57.1 µM), without a hit: top-dose activity, negative = inhibition, actives largely listed as inhibitors; 230,000 compounds, 0.66% hits; AlphaScreen L3MBTL1–H3K9me1 peptide binding; Lethal(3)malignant brain tumor-like protein 1 (Homo sapiens), Q9Y468; AID 485360, 2010; note: potency is the fitted concentration of half-maximal effect; nearly all actives have a fitted effect of over 60% in size
Target sequence (Q9Y468 whole entry, looked up): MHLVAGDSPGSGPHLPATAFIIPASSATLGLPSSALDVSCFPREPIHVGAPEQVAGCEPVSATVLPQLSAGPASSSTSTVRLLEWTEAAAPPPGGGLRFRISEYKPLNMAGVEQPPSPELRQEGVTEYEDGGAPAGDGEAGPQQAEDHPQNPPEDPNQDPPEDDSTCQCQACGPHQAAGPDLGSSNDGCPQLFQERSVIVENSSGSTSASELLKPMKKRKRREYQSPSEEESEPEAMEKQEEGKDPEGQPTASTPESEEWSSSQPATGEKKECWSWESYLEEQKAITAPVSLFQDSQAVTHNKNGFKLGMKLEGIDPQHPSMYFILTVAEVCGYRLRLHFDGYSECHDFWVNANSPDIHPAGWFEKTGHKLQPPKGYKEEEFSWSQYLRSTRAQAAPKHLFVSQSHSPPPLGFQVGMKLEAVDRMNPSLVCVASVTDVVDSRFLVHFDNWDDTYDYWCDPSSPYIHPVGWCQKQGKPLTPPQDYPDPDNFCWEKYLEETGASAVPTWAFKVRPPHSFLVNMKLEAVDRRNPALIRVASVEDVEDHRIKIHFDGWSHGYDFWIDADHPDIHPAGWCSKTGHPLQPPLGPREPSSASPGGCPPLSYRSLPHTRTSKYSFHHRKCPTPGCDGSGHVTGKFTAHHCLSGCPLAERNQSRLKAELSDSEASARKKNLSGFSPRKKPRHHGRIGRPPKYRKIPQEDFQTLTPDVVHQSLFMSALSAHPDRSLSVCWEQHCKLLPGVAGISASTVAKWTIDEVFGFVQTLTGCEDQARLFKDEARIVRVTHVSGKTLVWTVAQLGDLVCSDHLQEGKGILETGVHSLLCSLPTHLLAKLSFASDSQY
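Displacement of a biotinylated histone H3(1-15) peptide monomethylated at Lys9 (75 nM) from L3MBTL1 (50 nM) was measured by AlphaScreen after a 30 min room-temperature compound incubation; cefsulodin titration served as intraplate control.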
Eya2 phos inh: qHTS Assay for Inhibitors of the Phosphatase Activity of Eya2; recombinant Eya2, OMFP fluorescence dephosphorylation (OMFP is methylfluorescein phosphate); Potency, µM (highest dose often 76.9 µM), for inactives: at the top dose activity, negative = inhibition, hits mostly inhibitors; 330,000 compounds, 0.006% hits; AID 488837, 2010; note: potency is the fitted concentration of half-maximal effect
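Eya2 (0.2 uM) preincubated 10 min at ambient with compound, then OMFP substrate added at 50 uM; 10 min reaction in 50 mM HEPES pH 7.5, 50 mM NaCl, 5 uM MgCl2, 0.05% BSA, 1 mM DTT. Fluorescence read at Ex 485/Em 525 nm.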
* hit, by the source's call; ? = inconclusive; · = no result shown; [ ] = another dose, or the depositor's remark. Shown are actives, neighbours in structure and some others; about 1.2% of the full set was active somewhere. Unless noted, calls come from the whole dose curve; as a rule, active = well fitted curve in the direction sought with a large enough effect; inconclusive = small, poorly fitted or top-dose-only effect, or another doubt; inactive = no such curve, though single readings can be large; an effect the other way counts as inactive or inconclusive. Unless noted, % is set by controls: 0 for no effect and ±100 for the full control effect.

SMILES	Six1-Eya2 inh	CtBP-E1A inh	USP2a inh	uPA surface inh	L3MBTL1 block	Eya2 phos inh
CC(=O)c1cccc(Nc2c3c(nc4ccccc24)CCC3)c1	5	4	-2%	0.79µM*	·	-9%
O=C(Cn1c(-c2ccccn2)nc2ccccc21)N/N=C/c1cccnc1	6	20	-1%	-7%	-7%	3%
Nc1ccc(N)c(C(=O)O)c1	-82*	?	?	-15%	·	-7%
NC(=O)N/N=C/c1ccc(N2CCOCC2)s1	-7	-6	2%	-5%	-3%	8%
NC(=O)N=Nc1c(O)[nH]c2ccc([N+](=O)[O-])cc12	?	-72*	-6%	11%	3%	7%
Cn1c(=O)c2c(nc(CN3CCN(Cc4ccccc4)CC3)n2Cc2cccc(Cl)c2)n(C)c1=O	1	-13	-7%	-27%	-10%	-25%
Cc1ccc(C)c(NC(=O)CN(C)C(=O)c2ccccc2OCc2ccc(Cl)cc2)c1	12	5	3%	4%	-1%	-4%
CC(N)c1csc(Nc2nncc3ccccc23)n1 (centres undefined)	-18	-21	·	·	·	·
O=c1[nH]c2ccccc2c2nc(-c3cccc(S(=O)(=O)N4CCCC4)c3)nn12	-85*	-81*	9%	0%	·	-13%
COc1ccc(CNC(=O)C2Cc3c(-c4ccccc4Oc4ccccc4)ccnc3O2)cc1OC (centres undefined)	-14	-8	·	·	·	·
CN1CCN(CCCNC(=O)c2ccc3c(Cl)c4c(nc3c2)CCCC4)CC1	-5	·	2%	11µM*	·	1%
COc1cc(C2CC(=O)N3CN(c4ccccc4C)CSC3=C2C#N)cc(OC)c1OC (centres undefined)	·	·	-5%	·	-11%	-2%
COC1=C(Nc2ccc(OC)cc2)C(=O)c2ccccc2C1=O	-75*	12	-10%	-4%	28µM*	-1%
Cc1cc(C)cc(NC2=C(N)C(=O)c3ccccc3C2=O)c1	-70*	?	1%	-4%	·	-6%
Cc1ccc(C(=O)OCC(=O)c2ccc(CC(=O)N3CCOCC3)s2)cc1C	-9	-1	-1%	7%	?	-4%
NC(=O)c1cc2nc(-c3ccco3)cc(C(F)(F)F)n2n1	-72*	-80*	2%	2%	-11%	-1%
Cc1ccc(S(=O)(=O)N2CCC(C(=O)NCC(C)(C)N3CCOCC3)CC2)c(C)c1	-1	·	0%	-5%	0%	21%
COC(=O)C1CCN(C2CN(C3CCCCC3)S(=O)(=O)C2)CC1 (centres undefined)	6	-3	·	·	·	·
CCC(=O)NC(c1ccc(Cl)cc1Cl)c1ccc2cccnc2c1O (centres undefined)	-80*	?	1%	-8%	-13%	-3%
COc1ccc(/C(CC2OC(=O)c3ccccc32)=N\NC(N)=O)cc1 (centres undefined)	1	-3	-1%	1%	6%	1%
Cn1cccc1/C=C1\SC(=Nc2ccc(O)cc2)NC1=O	-19	-6	6%	?	-14%	0%
O=C(Nc1cccc(O)c1)c1cccc(S(=O)(=O)N2CCCC2)c1	-72*	?	1%	-2%	·	-11%
CCCCCN(C(=O)COC(=O)c1ccc(C)cc1)c1c(N)n(CCCC)c(=O)[nH]c1=O	4	-9	-1%	-6%	13%	-21%
COc1cccc(/C=N/Nc2cc(N3CCOCC3)ncn2)c1O	-91*	-94*	-1%	-13%	?	0%
CCc1nc2ccccc2c(C(=O)OCc2nc3ccccc3c(=O)[nH]2)c1C	-8	-2	-1%	-9%	-11%	-2%
SMILES	Six1-Eya2 inh	CtBP-E1A inh	USP2a inh	uPA surface inh	L3MBTL1 block	Eya2 phos inh
CC(C)=CC(=O)O[C@@H]1Cc2cc3ccc(=O)oc3cc2OC1(C)C	-2	3	3%	-1%	-3%	-24%
Cc1nnc(NC(=O)C2CCN(S(=O)(=O)c3cc([N+](=O)[O-])ccc3Cl)CC2)o1	-69*	-82*	-1%	6%	25µM*	3%
C1=CC2(C=C1)OC21CCC2(C=CC3(C2)OC3C2CCCCC2)CC1 (centres undefined)	2	0	·	·	·	·
COc1cccc(CNc2ncc(C(=O)Nc3cc(OC)c(OC)c(OC)c3)c(C)n2)c1	1	8	4%	5.6µM*	·	-7%
COC(=O)c1ccc(-c2csc(NC(=O)c3c(C)noc3C)n2)cc1	-8	0	6%	-1%	5%	-2%
O=C1CC(c2ccccc2)(c2ccccc2)c2ccccc21	2	14	·	0%	·	·
CN1CCN(Cc2cc(COCc3ccccc3)c3cccnc3c2O)CC1	-89*	-94*	-8%	-12%	14µM*	1%
Cc1ccc(Nc2cc(C)nn2-c2nc(C)cc(C)n2)cc1	-29	-29	-6%	-1%	-7%	-5%
C[C@@H]1O[C@@H](OC[C@H]2O[C@@H](Oc3cc(O)c4c(=O)cc(-c5ccc(O)c(O)c5)oc4c3)[C@H](O)[C@@H](O)[C@@H]2O)[C@H](O)[C@H](O)[C@H]1O	?	-1	5%	2%	-1%	-4%
O=C(CN1C(=O)c2ccccc2S1(=O)=O)c1ccc2c(c1)OCCO2	-1	·	1%	2µM*	-1%	5%
COC1=C(N)C(=O)c2nc(-c3nc(C(=O)O)c(C)c(-c4ccc(OC)c(OC)c4O)c3N)ccc2C1=O	?	?	0%	-84%	20µM*	-1%
Cn1c(=O)c(C(=O)COC(=O)c2cc(-c3ccco3)nc3ccccc23)c(N)n(Cc2ccccc2)c1=O	·	·	-1%	·	?	5%
O=C1C=C(c2ccc3cc[nH]c3c2)C[C@@H](c2ccc3c(c2)OCO3)C1	-12	?	-1%	?	32µM*	-25%
COC(=O)/C=C/c1ccccc1CN1[C@@H](CC(=O)OC)c2ccccc2S1(=O)=O	-24	-83*	-1%	2%	5%	6%
O=S(=O)(c1cc(O)ccc1O)c1cccc2c(S(=O)(=O)c3cc(O)ccc3O)cccc12	?	-16	1%	?	3.2µM*	19%
O=C1c2ccccc2S(=O)(=O)c2cc(N3CCN(c4ccccc4)CC3)ccc21	-1	5	·	2%	·	·

Assay outcomes deposited in PubChem BioAssay by National Center for Advancing Translational Sciences (NCATS).
